Data on 15 molecules can be found in PubChem BioAssay.

Active and inactive are the calls of the source. Unless noted, no rule for the calls is given here.

Experiment [1] concerns XIP peptide (Xip251-270) binding. Briefly: small-molecule binders of XIP peptide, primary screen, biochemical, small-molecule microarray, fluorescence 635/667 nm, 0.1 µg/mL protein (AID 1182). Particulars: fluorescent protein binding, 635 nm, higher = more signal, called active from +8 up or from −8 down.
Experiment [2] deals with XIP peptide (Xip251-270). Briefly: small-molecule binders of XIP peptide, primary screen, biochemical, small-molecule microarray, fluorescence 635/667 nm, 0.5 µg/mL protein (AID 1183). The settings on record: small-molecule microarray binding, fluorescence 635 nm; higher = more signal.
A short description of experiment [3]: Plasmodium falciparum growth inhibition, primary screen, strain 3D7, DAPI fluorescence, 100 nL (AID 1184).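 Also: parasites grown inside human red blood cells in medium with human serum.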 Particulars: P. falciparum 3D7 growth, 3 d, higher = more signal.
Experiment [4] concerns the target Homeobox protein Hox-A13 (Mus musculus) (UniProt Q62424). Briefly: inhibitors of HoxA13-DNA binding, primary screen, biochemical, fluorescence polarization, labeled oligonucleotide (AID 1185). Particulars: 15 min, higher = more signal, called active from +8 up or from −8 down. On the technique in general: Polarisation of emitted light reports the rotation of a fluorescent probe.

A short description of experiment [5]: inhibitors of hydroxyurea-induced Chk1 phosphorylation, primary screen, imaging, HeLa, phospho-Chk1 antibody, percent positive cells (AID 1186). The settings on record: hydroxyurea-induced phospho-Chk1 immunofluorescence imaging, higher = more signal.
A short description of experiment [6]: inhibitors of hydroxyurea-induced Chk1 phosphorylation, primary screen, imaging, HeLa, phospho-Chk1 nuclear intensity (AID 1187). Particulars: hydroxyurea-induced phospho-Chk1 immunofluorescence imaging, higher = more signal.

Chain of Homeobox protein Hox-A13 (Mus musculus) (Q62424 whole entry, looked up): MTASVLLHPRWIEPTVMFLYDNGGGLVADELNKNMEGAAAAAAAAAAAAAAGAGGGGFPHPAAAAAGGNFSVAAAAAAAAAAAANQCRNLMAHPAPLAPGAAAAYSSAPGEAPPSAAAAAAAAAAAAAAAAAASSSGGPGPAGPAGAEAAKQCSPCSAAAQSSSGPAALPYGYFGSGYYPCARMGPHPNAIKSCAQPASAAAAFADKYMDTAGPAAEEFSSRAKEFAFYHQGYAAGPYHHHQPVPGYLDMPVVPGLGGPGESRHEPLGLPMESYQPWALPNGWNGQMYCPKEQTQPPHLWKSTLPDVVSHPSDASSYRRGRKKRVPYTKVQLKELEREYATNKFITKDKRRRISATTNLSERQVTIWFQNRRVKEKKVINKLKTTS

In the case of `CCOC(=O)C=Cc1cc(F)ccc1O`, the results for the composite z-score in experiment [1] and in experiment [2] were 0.198 (inactive) and 0.487, respectively. Moreover, the z-score in experiment [3] is -1.65; in experiment [4], -0.42 (inactive); in experiment [5], 0.631 (inactive); in experiment [6], -1.13 (inactive).

Turning to `COC(=O)C(CC#Cc1ccc2c(c1)[C@]1(C(=O)N2)[C@H](C(=O)Nc2nc3ccccc3s2)[C@H]2C(=O)O[C@H](c3ccccc3)[C@H](c3ccccc3)N2[C@@H]1c1ccc(OCCO)cc1)C(=O)OC`, the composite z-score in experiment [1] is 3.13 (inactive); in experiment [2], 0.771. The z-score was -2.1 in experiment [3], 0.713 (inactive) in experiment [4], 0.0974 (inactive) in experiment [5] and 0.531 (inactive) in experiment [6].

For the molecule `COCCOC(=O)N1C(=O)[C@@]2(c3cc(C#CC4(O)CCCCCC4)ccc31)[C@H](c1ccc(OCCO)cc1)N1[C@H](c3ccccc3)[C@H](c3ccccc3)OC(=O)[C@H]1[C@@H]2C(=O)Nc1nc2ccccc2s1`, the composite z-score in experiment [1] is 0.284 (inactive); in experiment [2], 0.78. For the same molecule, the z-score in experiment [3] is -0.726; in experiment [4] it was 1.07 (inactive); in experiment [5] it was 0.218 (inactive); in experiment [6], 0.561 (inactive).

Consider `COCCOC(=O)N1C(=O)[C@@]2(c3cc(C#CCCO)ccc31)[C@H](c1ccccc1OCCO)N1[C@H](c3ccccc3)[C@H](c3ccccc3)OC(=O)[C@H]1[C@@H]2C(=O)N1CCCCCCC1`, for which the results for the composite z-score in experiment [1] and in experiment [2] were 0.783 (inactive) and 0.759, respectively. Besides, the z-score in experiment [3] was -2.25; in experiment [4], 3.84 (inactive); in experiment [5], -0.304 (inactive); in experiment [6], -0.387 (inactive).

As for `COc1cccc(/C=C(\C#N)C(=O)Nc2c(C)n(C)n(-c3ccccc3)c2=O)c1`, the composite z-score in experiment [1] was 0.0887 (inactive); in experiment [2] it was 0.438. For the same molecule, the z-score is 0.393 in experiment [3], -0.75 (inactive) in experiment [4], -0.252 (inactive) in experiment [5] and -0.13 (inactive) in experiment [6].

As to `COc1ccc([Si](C)(C)[C@H]2[C@H](CC(=O)N3CCC[C@H]3CO)O[C@@]3(C(=O)N(Cc4ccc(N5CCC5=O)cc4)c4ccccc43)[C@@H]2C)cc1`, the composite z-score in experiment [1] is 1.18 (inactive); in experiment [2] it was 0.709. Further, the z-score in experiment [3] was -0.986; in experiment [4], -3.74 (inactive); in experiment [5], 0.312 (inactive); in experiment [6] it was -0.36 (inactive).

Take `C=C(/C(=C/C[C@H](OC(=O)c1ccncc1)c1cccc(OCCO)c1)c1cnc2ccccc2c1)C(C)C`: the composite z-score in experiment [1] was 0.0082 (inactive); in experiment [2], 0.67. Further, the z-score is -1.42 in experiment [3], -5.01 (inactive) in experiment [4], 0.654 (inactive) in experiment [5] and 0.212 (inactive) in experiment [6].

As to `COc1cc(CO)cc(I)c1O[C@H]1C=C(C(=O)NCCO)C[C@@H](NCC2CCCCC2)[C@@H]1O`, the values for the composite z-score in experiment [1] and in experiment [2] were 0.0593 (inactive) and 0.465, respectively. For the same molecule, the z-score is -0.68 in experiment [3], -3.57 (inactive) in experiment [4], -1.23 (inactive) in experiment [5] and -0.873 (inactive) in experiment [6].

Consider `COC(=O)[C@@]1(Cc2ccccc2CN=[N+]=[N-])N=C(c2ccc(OCCCO)cc2)O[C@H]1c1ccccc1CN=[N+]=[N-]`, for which the composite z-score in experiment [1] was 0.192 (inactive); in experiment [2] it was 0.723. Further, the z-score is -2.2 in experiment [3], 0.87 (inactive) in experiment [4], -0.598 (inactive) in experiment [5] and -0.223 (inactive) in experiment [6].

Take `O=C1OCCC/C=C\[C@H]2OC34C=CCN(c5ccc6ccccc6c5)C(=O)[C@H]3N(CCCO)C(=O)[C@@H]4C12` (stereo not given in full): the composite z-score in experiment [1] was 0.0317 (inactive); in experiment [2] it was 0.481. Besides, the z-score in experiment [3] is 0.267; in experiment [4], -5.72 (inactive); in experiment [5] it was 1.41 (inactive); in experiment [6], 0.656 (inactive).

`C=CCC(OC(C)=O)[C@@H]1[C@@H](N(Cc2ccc(-c3cccc(C(F)(F)F)c3)o2)C(=O)c2cccc3ccccc23)c2cc(OCCCO)ccc2N1C(=O)Cc1ccc(OC)cc1` (stereo not given in full): the composite z-score in experiment [1] is 0.309 (inactive); in experiment [2], 0.456. Besides, the z-score in experiment [3] is -2.43; in experiment [4] it was -1.92 (inactive); in experiment [5], -0.48 (inactive); in experiment [6] it was 0.0284 (inactive).

For `C=C(CCCC)/C(=C/C[C@H](OC(C)=O)c1ccc(OCCO)cc1)c1cc(C(=O)OC)ccc1OC`, the composite z-score in experiment [1] is -0.124 (inactive); in experiment [2] it was 0.71. Also, the z-score in experiment [3] was -2.82; in experiment [4], -3.64 (inactive); in experiment [5], -1.09 (inactive); in experiment [6], -1.97 (inactive).

Regarding `CCCCNC(=O)c1ccc(C#C[Si](C(C)C)(C(C)C)C(C)C)c(OC(C)=O)c1`, the composite z-score in experiment [1] is -0.211 (inactive); in experiment [2], 0.413. Besides, the z-score in experiment [3] is -2.74; in experiment [4], -2.16 (inactive); in experiment [5] it was 0.0917 (inactive); in experiment [6], 0.331 (inactive).

Consider `O=C1O[C@H](c2ccccc2)[C@H](c2ccccc2)N2[C@H]1[C@@H](C(=O)N1CCCCCCC1)[C@]1(C(=O)Nc3ccc(C#CC4(O)CCCCCC4)cc31)[C@H]2c1ccccc1OCCO`, for which the composite z-score was 5.88 (inactive) in experiment [1] and 0.943 in experiment [2]. Moreover, the z-score in experiment [3] is -1.88; in experiment [4] it was 4.4 (inactive); in experiment [5], -0.0468 (inactive); in experiment [6], 0.285 (inactive).

With `O=C1OCCC=C[C@H]2OC34C=CCN(c5ccc(Cl)cc5)C(=O)[C@H]3N(CCCCCCO)C(=O)[C@@H]4C12` (stereo not given in full), the composite z-score in experiment [1] was 0.43 (inactive); in experiment [2], -0.619. For the same molecule, the z-score in experiment [3] was -0.278; in experiment [4], -5.62 (inactive); in experiment [5] it was -0.301 (inactive); in experiment [6] it was 0.116 (inactive).
